Test results published in PubChem BioAssay AID1159580 (chemical genetic matrix, 2015).
Out of some 5,500 compounds screened, about 2,000 (36%) were called active. Another 18% or so got no clear call; they are omitted. Cut-off read from the data, not from the text of the source: active = normalized growth mostly below about 0.91 (no sharp cut-off); inconclusive = no clear call, values can overlap the other calls; inactive = mostly above about 0.92. The list shows a part of the results.

Test: chemical genetic growth profiling, strain panel (AID 1159580);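 note: tested at 20 µM; growth read once vehicle control cultures reached saturation at 30 °C; 1 = growth at the plate median or of vehicle wells; lower values mean less growth of the strain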
Conditions: S. cerevisiae deletion strains, growth OD

Measured: normalized growth

COC(=O)[C@@H]1OC(=O)C2OC23[C@@]1(C)CCC1[C@]2(C)C(C[C@H](O)[C@]13C)C(C)(C)[C@H](OC(C)=O)C[C@@H]2OC(C)=O (some centres not stated)
inactive: locus YAL021C, strain ccr4, stronger effect = lower value 1.01 | locus YAL026C, strain drs2, stronger effect = lower value 1.01 | locus YAL030W, strain snc1, stronger effect = lower value 1.01 | locus YBL061C, strain skt5, stronger effect = lower value 1.01 | locus YBR009C, strain hhf1, stronger effect = lower value 1.03 | locus YBR021W, strain FUR4, stronger effect = lower value 1.01 | locus YBR023C, strain chs3, stronger effect = lower value 1.02 | locus YBR171W, strain sec66, stronger effect = lower value 1.02 | locus YBR229C, strain ROT2, stronger effect = lower value 1.01 | locus YBR231C, strain swc5, stronger effect = lower value 1.01 | locus YBR279W, strain paf1, stronger effect = lower value 1.02 | locus YCL011C, strain gbp2, stronger effect = lower value 1 | locus YCL016C, strain dcc1, stronger effect = lower value 1.02 | locus YCL029C, strain bik1, stronger effect = lower value 0.999 | locus YCL061C, strain MRC1, stronger effect = lower value 1.02 | locus YCL069W, strain vba3, stronger effect = lower value 1.01 | locus YCR088W, strain abp1, stronger effect = lower value 1.02 | locus YDL005C, strain med2, stronger effect = lower value 1.02 | locus YDL035C, strain GPR1, stronger effect = lower value 1.04 | locus YDL040C, strain nat1, stronger effect = lower value 1.01 | locus YDL074C, strain BRE1, stronger effect = lower value 1.04 | locus YDL101C, strain DUN1, stronger effect = lower value 1 | locus YDL134C, strain PPH21, stronger effect = lower value 1 | locus YDL185W, strain tfp1, stronger effect = lower value 1 | locus YDL192W, strain arf1, stronger effect = lower value 1.01 | locus YDR001C, strain nth1, stronger effect = lower value 1.01 | locus YDR069C, strain doa4, stronger effect = lower value 1.03 | locus YDR101C, strain arx1, stronger effect = lower value 1 | locus YDR137W, strain rgp1, stronger effect = lower value 1.05 | locus YDR159W, strain sac3, stronger effect = lower value 1.01 | locus YDR162C, strain NBP2, stronger effect = lower value 1.02 | locus YDR195W, strain ref2 0.98 | locus YDR297W, strain sur2, stronger effect = lower value 1.01 | locus YDR318W, strain mcm21, stronger effect = lower value 1.01 | locus YDR334W, strain swr1, stronger effect = lower value 1.02 | locus YDR335W, strain msn5, stronger effect = lower value 1.05 | locus YDR388W, stronger effect = lower value 0.989 | locus YDR392W, strain spt3, stronger effect = lower value 1.03 | locus YDR502C, strain sam2, stronger effect = lower value 0.993 | locus YEL003W, strain gim4, stronger effect = lower value 1.02 | locus YEL037C, strain rad23, stronger effect = lower value 1.01 | locus YEL061C, strain CIN8 (second series), stronger effect = lower value 1.02 | locus YEL061C, strain CIN8, stronger effect = lower value 1.01 | locus YER015W, strain faa2, stronger effect = lower value 1.02 | locus YER016W, strain bim1, stronger effect = lower value 1.01 | locus YER110C, stronger effect = lower value 0.995 | locus YER111C, strain swi4, stronger effect = lower value 1.01 | locus YER155C, strain BEM2 (second series), stronger effect = lower value 1.02 | locus YER155C, strain BEM2, stronger effect = lower value 1 | locus YER167W, strain BCK2, stronger effect = lower value 1.02 | locus YFR010W, strain ubp6, stronger effect = lower value 1.01 | locus YGL078C, strain dbp3, stronger effect = lower value 0.994 | locus YGL086W, strain mad1, stronger effect = lower value 1 | locus YGL167C, strain pmr1, stronger effect = lower value 1.02 | locus YGL173C, strain kem1, stronger effect = lower value 1.01 | locus YGL227W, strain vid30, stronger effect = lower value 1.03 | locus YGL240W, strain doc1, stronger effect = lower value 1.04 | locus YGL248W, strain PDE1, stronger effect = lower value 1.01 | locus YGL253W, strain hxk2, stronger effect = lower value 1.02 | locus YGR135W, strain pre9, stronger effect = lower value 0.981 | locus YGR252W, strain gcn5, stronger effect = lower value 0.989 | locus YHR013C, strain ard1, stronger effect = lower value 1.02 | locus YHR027C, strain rpn1, stronger effect = lower value 1.02 | locus YHR030C, strain SLT2, stronger effect = lower value 0.999 | locus YHR079C, strain IRE1 (second series), stronger effect = lower value 1.01 | locus YHR079C, strain IRE1, stronger effect = lower value 0.977 | locus YHR094C, strain hxt1, stronger effect = lower value 0.995 | locus YHR129C, strain ARP1, stronger effect = lower value 1.01 | locus YHR142W, strain chs7, stronger effect = lower value 1.02 | locus YHR200W, strain rpn10, stronger effect = lower value 0.987 | locus YIL066C, strain RNR3, stronger effect = lower value 1.03 | locus YIL073C, strain SPO22, stronger effect = lower value 1.05 | locus YIL125W, strain kgd1, stronger effect = lower value 0.998 | locus YIR030C, strain dcg1, stronger effect = lower value 1.01 | locus YJL092W, strain hpr5, stronger effect = lower value 1.02 | locus YJL095W, strain BCK1 (second series), stronger effect = lower value 1.02 | locus YJL095W, strain BCK1, stronger effect = lower value 1 | locus YJL115W, strain asf1, stronger effect = lower value 1.02 | locus YJL129C, strain trk1, stronger effect = lower value 1 | locus YJL134W, strain LCB3, stronger effect = lower value 1.01 | locus YJL154C, strain vps35, stronger effect = lower value 1.01 | locus YJL164C, strain tpk1, stronger effect = lower value 1.02 | locus YJL166W, strain qcr8, stronger effect = lower value 1.01 | locus YJL168C, strain set2, stronger effect = lower value 0.991 | locus YJL187C, strain SWE1 (second series), stronger effect = lower value 1 | locus YJL187C, strain SWE1, stronger effect = lower value 1 | locus YJR043C, strain POL32, stronger effect = lower value 1.01 | locus YJR066W, strain TOR1, stronger effect = lower value 0.906 | locus YKL009W, strain mrt4, stronger effect = lower value 1 | locus YKL068W, stronger effect = lower value 1.01 | locus YKL085W, strain MDH1 (second series), stronger effect = lower value 1 | locus YKL085W, strain MDH1, stronger effect = lower value 1 | locus YKL160W, strain elf1, stronger effect = lower value 1.02 | locus YKL190W, strain CNB1, stronger effect = lower value 1.01 | locus YKR001C, strain vps1, stronger effect = lower value 0.98 | locus YKR026C, strain gcn3, stronger effect = lower value 1.01 | locus YKR091W, strain srl3, stronger effect = lower value 1.01 | locus YLL001W, strain dnm1, stronger effect = lower value 1.02 | locus YLL026W, stronger effect = lower value 1.01 | locus YLL041C, strain sdh2, stronger effect = lower value 1 | locus YLR027C, strain aat2, stronger effect = lower value 1.02 | locus YLR039C, strain RIC1, stronger effect = lower value 1.03 | locus YLR058C, strain SHM2, stronger effect = lower value 1.02 | locus YLR102C, strain apc9, stronger effect = lower value 0.997 | locus YLR113W, strain HOG1, stronger effect = lower value 1.04 | locus YLR221C, strain rsa3, stronger effect = lower value 1.01 | locus YLR258W, strain gsy2, stronger effect = lower value 1.01 | locus YLR262C, strain YPT6 (second series), stronger effect = lower value 1 | locus YLR268W, strain sec22, stronger effect = lower value 1.02 | locus YLR320W, strain mms22, stronger effect = lower value 1.02 | locus YLR330W, strain CHS5, stronger effect = lower value 1.01 | locus YLR342W, strain FKS1, stronger effect = lower value 1.01 | locus YLR357W, strain rsc2, stronger effect = lower value 1.02 | locus YLR370C, strain arc18, stronger effect = lower value 1.02 | locus YLR371W, strain rom2, stronger effect = lower value 1 | locus YLR384C, strain iki3, stronger effect = lower value 1 | locus YLR418C, strain cdc73, stronger effect = lower value 1.01 | locus YML016C, strain PPZ1, stronger effect = lower value 1 | locus YML032C, strain rad52, stronger effect = lower value 0.994 | locus YML120C, strain ndi1, stronger effect = lower value 1.01 | locus YML124C, strain tub3, stronger effect = lower value 1 | locus YMR058W, strain fet3, stronger effect = lower value 1.02 | locus YMR078C, strain ctf18, stronger effect = lower value 1 | locus YMR125W, strain sto1, stronger effect = lower value 1.01 | locus YMR129W, stronger effect = lower value 1 | locus YMR205C, strain PFK2, stronger effect = lower value 1.02 | locus YMR223W, strain ubp8, stronger effect = lower value 0.99 | locus YMR231W, strain pep5, stronger effect = lower value 1 | locus YMR263W, strain SAP30, stronger effect = lower value 1.01 | locus YMR307W, strain GAS1, stronger effect = lower value 1 | locus YNL067W, strain RPL9B, stronger effect = lower value 1 | locus YNL071W, strain lat1, stronger effect = lower value 1.01 | locus YNL183C, strain NPR1, stronger effect = lower value 0.938 | locus YNL209W, strain ssb2, stronger effect = lower value 1.01 | locus YNL233W, strain BNI4, stronger effect = lower value 1 | locus YNL248C, strain rpa49, stronger effect = lower value 1.01 | locus YNL250W, strain rad50, stronger effect = lower value 0.989 | locus YNL271C, strain bni1, stronger effect = lower value 1.01 | locus YNL298W, strain CLA4, stronger effect = lower value 1 | locus YNL307C, strain MCK1, stronger effect = lower value 0.998 | locus YNL322C, strain KRE1 (second series), stronger effect = lower value 1.02 | locus YNR049C, strain mso1, stronger effect = lower value 1.02 | locus YNR052C, strain pop2, stronger effect = lower value 0.993 | locus YOL006C, strain TOP1, stronger effect = lower value 1.08 | locus YOL012C, strain htz1 1.19 | locus YOL147C, strain pex11, stronger effect = lower value 1 | locus YOR001W, strain rrp6, stronger effect = lower value 1 | locus YOR061W, strain CKA2, stronger effect = lower value 1.03 | locus YOR069W, strain VPS5, stronger effect = lower value 1.01 | locus YOR070C, strain gyp1, stronger effect = lower value 1.02 | locus YOR080W, strain dia2, stronger effect = lower value 1 | locus YOR083W, strain WHI5, stronger effect = lower value 1.02 | locus YOR106W, strain vam3, stronger effect = lower value 1.03 | locus YOR136W, strain idh2, stronger effect = lower value 0.994 | locus YOR144C, strain elg1, stronger effect = lower value 0.996 | locus YOR184W, strain ser1, stronger effect = lower value 1.03 | locus YOR231W, strain MKK1, stronger effect = lower value 0.989 | locus YOR265W, strain rbl2, stronger effect = lower value 0.995 | locus YOR270C, strain vph1, stronger effect = lower value 0.986 | locus YOR290C, strain snf2, stronger effect = lower value 1.04 | locus YOR316C, strain cot1, stronger effect = lower value 0.996 | locus YPL051W, strain arl3, stronger effect = lower value 1.02 | locus YPL078C, strain atp4, stronger effect = lower value 1.03 | locus YPL106C, strain sse1, stronger effect = lower value 1.04 | locus YPL240C, strain hsp82, stronger effect = lower value 1.01 | locus YPL241C, strain CIN2, stronger effect = lower value 1.01 | locus YPL256C, strain CLN2, stronger effect = lower value 0.979 | locus YPR119W, strain clb2, stronger effect = lower value 1 | locus YPR141C, strain kar3, stronger effect = lower value 1.01 | locus YPR163C, strain tif3, stronger effect = lower value 0.996 | locus YPR167C, strain met16, stronger effect = lower value 1 | strain wtn01, stronger effect = lower value 1
